Data from PubChem BioAssay AID1159580 (chemical genetic matrix, 2015).
Screen size: about 5,500 compounds; about 2,000 (36%) were called active. Inconclusive results (about 18%) are left out. This is one part of the list. Values without a mark were called inactive. Cut-off read from the data, not from the text of the source: active = normalized growth mostly below about 0.91 (no sharp cut-off); inconclusive = no clear call, values can overlap the other calls; inactive = mostly above about 0.92.

Assay: chemical genetic growth profiling, strain panel (AID 1159580);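 note: tested at 20 µM; growth read once vehicle control cultures reached saturation at 30 °C; 1 = growth at the plate median or of vehicle wells; lower values mean less growth of the strain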
Details: S. cerevisiae deletion strains, growth OD

Nc1nccs1
normalized growth (locus YAL021C, strain ccr4, hits give low values): 0.994 | normalized growth (locus YAL026C, strain drs2, hits give low values): 0.993 | normalized growth (locus YAL030W, strain snc1, hits give low values): 0.995 | normalized growth (locus YBL061C, strain skt5, hits give low values): 0.995 | normalized growth (locus YBR009C, strain hhf1, hits give low values): 0.987 | normalized growth (locus YBR021W, strain FUR4, hits give low values): 1.03 | normalized growth (locus YBR023C, strain chs3, hits give low values): 0.991 | normalized growth (locus YBR171W, strain sec66, hits give low values): 0.975 | normalized growth (locus YBR229C, strain ROT2, hits give low values): 0.949 | normalized growth (locus YBR231C, strain swc5, hits give low values): 0.973 | normalized growth (locus YBR279W, strain paf1, hits give low values): 1 | normalized growth (locus YCL011C, strain gbp2, hits give low values): 1.02 | normalized growth (locus YCL016C, strain dcc1, hits give low values): 0.989 | normalized growth (locus YCL029C, strain bik1, hits give low values): 0.98 | normalized growth (locus YCL061C, strain MRC1, hits give low values): 0.978 | normalized growth (locus YCL069W, strain vba3, hits give low values): 0.988 | normalized growth (locus YCR088W, strain abp1, hits give low values): 0.992 | normalized growth (locus YDL005C, strain med2, hits give low values): 0.985 | normalized growth (locus YDL035C, strain GPR1, hits give low values): 1.01 | normalized growth (locus YDL040C, strain nat1, hits give low values): 0.986 | normalized growth (locus YDL074C, strain BRE1, hits give low values): 0.96 | normalized growth (locus YDL101C, strain DUN1, hits give low values): 0.974 | normalized growth (locus YDL134C, strain PPH21, hits give low values): 0.983 | normalized growth (locus YDL185W, strain tfp1, hits give low values): 0.984 | normalized growth (locus YDL192W, strain arf1, hits give low values): 0.983 | normalized growth (locus YDR001C, strain nth1, hits give low values): 1 | normalized growth (locus YDR069C, strain doa4, hits give low values): 0.95 | normalized growth (locus YDR101C, strain arx1, hits give low values): 0.941 | normalized growth (locus YDR137W, strain rgp1, hits give low values): 0.998 | normalized growth (locus YDR159W, strain sac3, hits give low values): 0.953 | normalized growth (locus YDR162C, strain NBP2, hits give low values): 0.996 | normalized growth (locus YDR195W, strain ref2): 0.958 | normalized growth (locus YDR297W, strain sur2, hits give low values): 0.997 | normalized growth (locus YDR318W, strain mcm21, hits give low values): 0.989 | normalized growth (locus YDR334W, strain swr1, hits give low values): 0.997 | normalized growth (locus YDR335W, strain msn5, hits give low values): 0.978 | normalized growth (locus YDR388W, hits give low values): 0.991 | normalized growth (locus YDR392W, strain spt3, hits give low values): 0.945 | normalized growth (locus YDR502C, strain sam2, hits give low values): 0.983 | normalized growth (locus YEL003W, strain gim4, hits give low values): 0.997 | normalized growth (locus YEL037C, strain rad23, hits give low values): 0.987 | normalized growth (locus YEL061C, strain CIN8 (second series), hits give low values): 0.991 | normalized growth (locus YEL061C, strain CIN8, hits give low values): 0.984 | normalized growth (locus YER015W, strain faa2, hits give low values): 0.991 | normalized growth (locus YER016W, strain bim1, hits give low values): 1.01 | normalized growth (locus YER110C, hits give low values): 0.986 | normalized growth (locus YER111C, strain swi4, hits give low values): 0.986 | normalized growth (locus YER155C, strain BEM2 (second series), hits give low values): 0.841 (active) | normalized growth (locus YER155C, strain BEM2, hits give low values): 1 | normalized growth (locus YER167W, strain BCK2, hits give low values): 0.995 | normalized growth (locus YFR010W, strain ubp6, hits give low values): 0.991 | normalized growth (locus YGL078C, strain dbp3, hits give low values): 1.01 | normalized growth (locus YGL086W, strain mad1, hits give low values): 0.953 | normalized growth (locus YGL167C, strain pmr1, hits give low values): 0.981 | normalized growth (locus YGL173C, strain kem1, hits give low values): 0.99 | normalized growth (locus YGL227W, strain vid30, hits give low values): 0.991 | normalized growth (locus YGL240W, strain doc1, hits give low values): 0.96 | normalized growth (locus YGL248W, strain PDE1, hits give low values): 0.974 | normalized growth (locus YGL253W, strain hxk2, hits give low values): 1.01 | normalized growth (locus YGR135W, strain pre9, hits give low values): 1.06 | normalized growth (locus YGR229C, strain SMI1, hits give low values): 1.01 | normalized growth (locus YGR252W, strain gcn5, hits give low values): 1.09 | normalized growth (locus YHR013C, strain ard1, hits give low values): 1.02 | normalized growth (locus YHR027C, strain rpn1, hits give low values): 0.994 | normalized growth (locus YHR030C, strain SLT2, hits give low values): 1 | normalized growth (locus YHR079C, strain IRE1 (second series), hits give low values): 0.989 | normalized growth (locus YHR094C, strain hxt1, hits give low values): 0.984 | normalized growth (locus YHR129C, strain ARP1, hits give low values): 0.987 | normalized growth (locus YHR142W, strain chs7, hits give low values): 1.02 | normalized growth (locus YHR200W, strain rpn10, hits give low values): 0.984 | normalized growth (locus YIL066C, strain RNR3, hits give low values): 0.953 | normalized growth (locus YIL073C, strain SPO22, hits give low values): 1.04 | normalized growth (locus YIL125W, strain kgd1, hits give low values): 0.989 | normalized growth (locus YIR030C, strain dcg1, hits give low values): 0.988 | normalized growth (locus YJL092W, strain hpr5, hits give low values): 0.969 | normalized growth (locus YJL095W, strain BCK1 (second series), hits give low values): 0.998 | normalized growth (locus YJL095W, strain BCK1, hits give low values): 0.934 | normalized growth (locus YJL115W, strain asf1, hits give low values): 0.998 | normalized growth (locus YJL129C, strain trk1, hits give low values): 0.978 | normalized growth (locus YJL134W, strain LCB3, hits give low values): 0.99 | normalized growth (locus YJL154C, strain vps35, hits give low values): 0.993 | normalized growth (locus YJL164C, strain tpk1, hits give low values): 0.997 | normalized growth (locus YJL166W, strain qcr8, hits give low values): 0.961 | normalized growth (locus YJL168C, strain set2, hits give low values): 0.988
